# Source: PubChem BioAssay
# Activity calls are given as the source filed them.
# Experiments:
# [1] = molecular target: Albumin (Bos taurus) (UniProt P02769); test: bovine serum albumin binders on microarray, profiling panel, artefact control for SMM control protein annotation, biochemical, small-molecule microarray, Alexa647 label, 635/667 nm fluorescence (AID 1118); conditions: BSA-A647 binding, fluorescence 635 nm, higher = more signal;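 also: score merges 667 nm emission intensity and signal-to-noise per printed compound spot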
# [2] = small-molecule microarray binders of probe aXIP, primary screen, biochemical, NeuroSMM set, 635/667 nm fluorescence (AID 1119); conditions: higher = more signal, called active from +8 up or from −8 down;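 also: probe is the protein aXip251-270 applied at 1 µg/mL to compound-printed slides; binding of probe to printed compounds measured as 667 nm fluorescence plus signal to noise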
# [3] = small-molecule binders of probe aNOTCH3, primary screen, biochemical, small-molecule microarray, 635/667 nm fluorescence (AID 1120); conditions: higher = more signal;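 also: probe is a biotin-tagged antibody raised against NOTCH3 rather than NOTCH3 protein; score merges spot fluorescence near 667 nm with spot signal to noise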
# [4] = small-molecule binders of probe aNOTCH2, primary screen, biochemical, small-molecule microarray, 635/667 nm fluorescence (AID 1121); conditions: higher = more signal;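 also: score merges feature fluorescence read at 667 nm with its signal to noise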
# [5] = molecular target: Carbonic anhydrase 2 (Homo sapiens) (UniProt P00918); test: CAII small-molecule binders, profiling panel, biochemical, small-molecule microarray, Alexa647-labelled CAII (AID 1122); conditions: CAII-A647 binding fluorescence, higher = more signal
# [6] = COS7 lysate on small-molecule microarray, probe aHis, 635 nm (AID 1123); conditions: COS7 cell lysate, fluorescence, higher = more signal;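 also: z-score combines 667nm fluorescence intensity with signal-to-noise per printed compound spot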
# [7] = compound binding in COS7 lysate, probe aLAP1, primary screen, cell lysate, small-molecule microarray (AID 1124); conditions: probe aLAP1, fluorescence, higher = more signal;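 also: lysate comes from COS7 cells expressing LAP1 and is applied at 0.3 µg/mL; score merges spot fluorescence near 667 nm with signal-to-noise over triplicate slides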
# [8] = test system: Sam68 (KHDRBS1); test: Sam68 small-molecule binders, primary screen, biochemical, small-molecule microarray, 635 nm fluorescence (AID 1125); conditions: small-molecule microarray binding, higher = more signal;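 also: score merges 667 nm channel intensity with signal to noise over triplicate slides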
# [9] = test system: Chordin-like protein 2 (CHRDL2); test: CHRDL2 small-molecule binders, primary screen, biochemical, small-molecule microarray, 635 nm fluorescence (AID 1126); conditions: small-molecule microarray binding, fluorescence 635 nm; higher = more signal;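 also: printed compound slides probed with Chrdl2 protein at 4 µg/mL for 1 h at 4 C; score merges 667 nm emission intensity with signal to noise over three replicate slides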
# [10] = molecular target: Concanavalin-A (Canavalia ensiformis) (UniProt P02866); test: ConA small-molecule binders, primary screen, artefact control for SMM control protein annotation, biochemical, small-molecule microarray, Alexa647 label, 635 nm (AID 1127); conditions: ConA-A647 binding fluorescence, higher = more signal;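 also: z combines 667 nm emission intensity with signal-to-noise across three replicate slides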
# [11] = anti-His antibody binders, primary screen, artefact control for SMM control protein annotation, biochemical, small-molecule microarray, 635 nm fluorescence (AID 1128); conditions: anti-His Alexa647 antibody binding, higher = more signal;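 also: score merges feature fluorescence with signal-to-noise for each printed compound spot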
# [12] = test system: Human papillomavirus type 1a E7 protein (residues 1-88); test: HPV1a E7 small-molecule binders, primary screen, biochemical, small-molecule microarray, residues 1-88, 635 nm (AID 1129); conditions: small-molecule microarray binding, fluorescence 635 nm; higher = more signal
# [13] = molecular target: Focal adhesion kinase 1 (Homo sapiens) (UniProt Q05397); test: small-molecule microarray binders of FAK, primary screen, biochemical, 635/667 nm fluorescence, BSA, DTT (AID 1130); conditions: PTK2 binding, 635 nm fluorescence, higher = more signal;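 also: composite of spot emission at 667 nm and signal to noise over triplicate slides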
# [14] = test system: Fibrinogen (Alexa647-labelled); test: fibrinogen binders on compound microarrays, profiling panel, artefact control for SMM control-protein annotation, biochemical, small-molecule microarray, 635/667 nm fluorescence (AID 1131); conditions: fibrinogen-A647 binding fluorescence, higher = more signal;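 also: z-score merges 667 nm fluorescence with per-spot signal-to-noise over triplicate slides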
# [15] = molecular target: Follistatin (Homo sapiens) (UniProt P19883); test: follistatin binders on small-molecule microarrays, primary screen, biochemical, small-molecule microarray, 635/667 nm fluorescence (AID 1132); conditions: FST binding, 635 nm fluorescence, higher = more signal
# [16] = molecular target: Fibroblast growth factor 2 (Homo sapiens) (UniProt P09038); test: FGF2 binders on small-molecule microarrays, primary screen, biochemical, small-molecule microarray, 635/667 nm fluorescence (AID 1133); conditions: small-molecule microarray binding, FGF2, fluorescence 635/667; higher = more signal
# [17] = mitochondrial membrane potential change in A549 cells, profiling panel, cell-based, JC-1 fluorescence, basal, 24 h, 100 nL (AID 1138); conditions: higher = more signal;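 also: A549 lung adenocarcinoma cells under basal conditions with no added stimulus; test concentration not given here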
# [18] = test system: Lefty1; test: Lefty1 binders on small-molecule microarrays, primary screen, biochemical, small-molecule microarray, 635/667 nm fluorescence (AID 1139); conditions: small-molecule microarray binding, fluorescence 635/667; higher = more signal
# [19] = test system: wheat germ agglutinin (Triticum aestivum), Alexa647-labelled; test: wheat germ agglutinin binders on compound microarrays, profiling panel, artefact control for SMM control-protein annotation, biochemical, small-molecule microarray, 635/667 nm fluorescence (AID 1140); conditions: WGA-A647 binding, 635 nm fluorescence, higher = more signal;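 also: score merges 667 nm feature emission with signal to noise over triplicate slides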
# [20] = molecular target: Luciferin 4-monooxygenase (Photinus pyralis) (UniProt P08659); test: firefly luciferase enzyme inhibitors, primary screen, biochemical, luminescence, purified enzyme, 2006 set (AID 1141); conditions: SteadyGlo luminescence, 30 min, higher = more signal, called active from +8 up or from −8 down;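 also: cell-free assay with purified firefly luciferase at 100 ng per well in PBS; test concentration not given here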
# Chain of Luciferin 4-monooxygenase (Photinus pyralis) (P08659 whole entry, looked up): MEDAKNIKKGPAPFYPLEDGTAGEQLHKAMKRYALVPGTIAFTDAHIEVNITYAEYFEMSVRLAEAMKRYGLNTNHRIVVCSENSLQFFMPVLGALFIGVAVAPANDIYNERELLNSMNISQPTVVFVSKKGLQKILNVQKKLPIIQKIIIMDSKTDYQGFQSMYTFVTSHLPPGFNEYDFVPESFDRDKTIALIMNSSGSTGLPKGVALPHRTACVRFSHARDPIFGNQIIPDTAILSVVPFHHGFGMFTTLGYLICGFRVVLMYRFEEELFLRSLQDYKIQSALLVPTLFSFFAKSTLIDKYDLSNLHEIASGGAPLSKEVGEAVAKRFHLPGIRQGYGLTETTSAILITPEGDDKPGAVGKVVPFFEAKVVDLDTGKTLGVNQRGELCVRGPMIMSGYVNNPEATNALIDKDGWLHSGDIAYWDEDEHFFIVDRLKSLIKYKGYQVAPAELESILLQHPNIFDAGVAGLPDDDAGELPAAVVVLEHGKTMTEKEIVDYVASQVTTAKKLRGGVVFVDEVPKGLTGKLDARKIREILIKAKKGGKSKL
# Chain of Follistatin (Homo sapiens) (P19883 whole entry, looked up): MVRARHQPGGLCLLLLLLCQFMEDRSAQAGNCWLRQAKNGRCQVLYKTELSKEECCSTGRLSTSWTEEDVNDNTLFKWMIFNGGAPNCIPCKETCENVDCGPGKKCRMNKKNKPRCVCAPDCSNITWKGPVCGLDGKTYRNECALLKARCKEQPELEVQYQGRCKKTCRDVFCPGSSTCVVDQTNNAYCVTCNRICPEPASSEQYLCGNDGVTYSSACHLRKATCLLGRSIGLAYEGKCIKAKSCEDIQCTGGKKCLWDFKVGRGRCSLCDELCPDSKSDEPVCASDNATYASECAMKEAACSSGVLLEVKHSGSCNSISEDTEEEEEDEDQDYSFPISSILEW
# Chain of Focal adhesion kinase 1 (Homo sapiens) (Q05397 whole entry, looked up): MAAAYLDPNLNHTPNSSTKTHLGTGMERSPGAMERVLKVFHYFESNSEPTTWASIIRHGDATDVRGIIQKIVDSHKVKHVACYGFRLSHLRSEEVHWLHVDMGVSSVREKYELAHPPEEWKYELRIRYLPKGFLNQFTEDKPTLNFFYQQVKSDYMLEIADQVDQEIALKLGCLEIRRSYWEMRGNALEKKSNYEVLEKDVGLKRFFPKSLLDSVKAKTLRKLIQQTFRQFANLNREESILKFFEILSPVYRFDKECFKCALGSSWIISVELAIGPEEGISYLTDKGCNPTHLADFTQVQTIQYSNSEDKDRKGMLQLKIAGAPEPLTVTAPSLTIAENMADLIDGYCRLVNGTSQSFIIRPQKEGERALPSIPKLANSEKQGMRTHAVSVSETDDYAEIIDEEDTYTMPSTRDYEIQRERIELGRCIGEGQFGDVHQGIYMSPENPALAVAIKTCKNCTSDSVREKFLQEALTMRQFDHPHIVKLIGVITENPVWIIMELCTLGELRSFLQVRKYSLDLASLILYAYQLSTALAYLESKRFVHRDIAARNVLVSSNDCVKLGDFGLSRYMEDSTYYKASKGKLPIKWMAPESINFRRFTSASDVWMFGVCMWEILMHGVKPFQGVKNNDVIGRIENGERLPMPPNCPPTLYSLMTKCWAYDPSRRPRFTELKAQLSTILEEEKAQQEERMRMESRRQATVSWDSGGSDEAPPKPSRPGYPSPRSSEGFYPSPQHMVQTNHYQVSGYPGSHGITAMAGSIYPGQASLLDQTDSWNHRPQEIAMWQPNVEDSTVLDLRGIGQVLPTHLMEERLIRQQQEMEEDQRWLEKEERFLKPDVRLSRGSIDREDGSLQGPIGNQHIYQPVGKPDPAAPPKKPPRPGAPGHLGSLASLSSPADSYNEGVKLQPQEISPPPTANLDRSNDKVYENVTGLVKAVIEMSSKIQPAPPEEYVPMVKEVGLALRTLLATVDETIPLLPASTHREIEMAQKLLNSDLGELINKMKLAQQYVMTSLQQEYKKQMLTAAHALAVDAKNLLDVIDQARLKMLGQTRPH
# Chain of Concanavalin-A (Canavalia ensiformis) (P02866 whole entry, looked up): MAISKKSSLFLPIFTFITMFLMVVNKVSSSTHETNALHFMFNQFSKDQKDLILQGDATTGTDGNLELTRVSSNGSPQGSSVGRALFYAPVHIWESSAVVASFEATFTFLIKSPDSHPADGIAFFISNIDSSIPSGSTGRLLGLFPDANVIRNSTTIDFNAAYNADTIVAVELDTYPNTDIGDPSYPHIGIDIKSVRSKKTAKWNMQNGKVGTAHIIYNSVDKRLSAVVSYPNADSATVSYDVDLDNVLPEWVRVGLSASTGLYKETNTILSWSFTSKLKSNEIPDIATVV
# Chain of Albumin (Bos taurus) (P02769 whole entry, looked up): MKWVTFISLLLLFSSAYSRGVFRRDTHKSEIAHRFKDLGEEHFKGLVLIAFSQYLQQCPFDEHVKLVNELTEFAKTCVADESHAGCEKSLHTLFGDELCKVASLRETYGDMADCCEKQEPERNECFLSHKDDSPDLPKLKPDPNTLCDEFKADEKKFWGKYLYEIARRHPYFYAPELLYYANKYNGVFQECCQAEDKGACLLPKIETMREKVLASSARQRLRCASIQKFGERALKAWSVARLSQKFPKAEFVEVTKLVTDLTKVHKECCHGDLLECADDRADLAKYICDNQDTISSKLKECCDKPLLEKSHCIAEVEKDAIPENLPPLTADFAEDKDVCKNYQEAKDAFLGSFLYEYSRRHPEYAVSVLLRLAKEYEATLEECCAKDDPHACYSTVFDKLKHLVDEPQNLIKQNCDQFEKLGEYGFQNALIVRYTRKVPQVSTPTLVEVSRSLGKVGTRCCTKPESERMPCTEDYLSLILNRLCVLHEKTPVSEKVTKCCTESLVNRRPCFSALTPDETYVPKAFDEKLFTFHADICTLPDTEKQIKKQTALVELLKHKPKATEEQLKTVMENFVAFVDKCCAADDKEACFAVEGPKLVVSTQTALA
# Chain of Fibroblast growth factor 2 (Homo sapiens) (P09038 whole entry, looked up): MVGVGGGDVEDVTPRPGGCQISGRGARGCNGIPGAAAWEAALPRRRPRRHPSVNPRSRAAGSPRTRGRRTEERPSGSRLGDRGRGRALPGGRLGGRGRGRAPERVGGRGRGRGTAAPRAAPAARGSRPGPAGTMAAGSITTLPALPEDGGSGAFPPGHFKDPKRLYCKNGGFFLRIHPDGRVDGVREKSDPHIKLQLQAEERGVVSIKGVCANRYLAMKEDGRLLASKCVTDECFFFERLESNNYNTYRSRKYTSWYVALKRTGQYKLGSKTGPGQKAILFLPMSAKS
Compound,composite z-score [1],composite Z-score [2],composite z-score [3],composite z-score [4],composite z-score [5],composite z-score [6],composite z-score [7],composite z-score [8],composite z-score [9],composite z-score [10],composite z-score [11],composite z-score [12],composite z-score [13],composite z-score [14],composite z-score [15],composite z-score [16],z-score [17],composite z-score [18],composite z-score [19],z-score [20]
CO[C@@H]1C=CCC(=O)N[C@@H](C)C(=O)OC[C@@H](OC)[C@H](C)C=CCC(=O)OC[C@H]1C,-1.01,0.914 (inactive),-0.0967,-0.123,-0.689,-1.2,0.0645,0.451,1.49,-1.09,0.207,-0.724,-0.397,-0.556,1.39,0.615,1.04,1.59,-0.87,-0.461 (inactive)
CO[C@H]1COC(=O)CC=C[C@H](C)[C@H](OC)COC(=O)[C@@H](C)NC(=O)CC=C[C@@H]1C,-0.487,-0.347 (inactive),-0.0319,-0.164,-0.54,1.95,-0.0788,-0.445,1.49,-0.898,0.491,-1.08,0.764,-2.18,1.23,1.47,-0.838,1.52,-0.206,1.14 (inactive)
COC(=O)[C@H](C)NC(=O)CCC1CC(OC(=O)NCc2cccc3ccccc23)CC2(CCCC(COC(=O)NCc3ccccc3)O2)O1 (stereo not given in full),-0.0725,0.142 (inactive),0.062,-0.104,0.288,0.763,-0.206,1.26,0.7,0.984,0.432,0.976,0.388,0.893,0.729,0.846,-0.139,1.17,0.22,1.09 (inactive)
C#CCCCON=C1C[C@@H](O)[C@@H](O)[C@@H]2[C@@H]3C(=O)N(C[C@@H]4CCCO4)C(=O)[C@@H]3CC[C@H]12,0.541,1.11 (inactive),-0.0662,-0.115,0.239,0.335,0.142,0.63,0.249,0.732,0.185,0.508,0.235,0.509,0.669,0.103,-0.544,0.388,0.0691,0.451 (inactive)
C#CCCCON=C1[C@H]2CCn3c(=O)n(Cc4cc5c(cc4Cl)OCO5)c(=O)n3[C@H]2[C@H](O)[C@@H]2O[C@H]12,-0.252,-0.141 (inactive),-0.0178,-0.106,-0.0303,-0.138,-0.122,0.431,0.424,0.656,0.229,0.522,-0.383,0.0676,0.751,0.486,0.146,0.748,-0.232,0.303 (inactive)
C=CC[C@@H]1C=C[C@H](ON=CC[C@@H]2C=C[C@H](OC(C)=O)[C@@H](COC(C)=O)O2)[C@@H](CO)O1,0.0919,-0.0027 (inactive),0.164,0.0219,0.197,0.312,0.0839,1.29,0.441,0.823,1.37,0.915,-0.0825,0.991,0.538,0.945,-0.0536,0.918,0.566,0.328 (inactive)
COc1ccc(COC(=O)NN=C2C[C@@H](O)[C@@H](O)[C@@H]3[C@@H]4C(=O)N(C(C)(C)C)C(=O)[C@@H]4CC[C@@H]23)cc1,0.584,0.526 (inactive),0.136,-0.167,0.346,0.685,0.31,1.14,0.59,0.632,0.839,0.656,-0.14,0.874,0.542,0.247,-0.367,0.548,0.608,0.137 (inactive)
COC(=O)[C@H](C)NC(=O)CCC1CC(OC(=O)NCCc2ccc(F)cc2)CC2(CCCC(COC(=O)NCC3CCCCC3)O2)O1 (stereo not given in full),0.0505,0.697 (inactive),-0.0362,-0.106,0.427,1.52,0.191,1.3,0.507,0.971,0.608,1.19,0.178,0.86,0.639,0.572,-1.03,0.744,0.804,0.765 (inactive)
COc1cccc([C@H](O)Cn2cc(-c3ccc(CON=C(C)C)cc3)nn2)c1,0.212,-0.511 (inactive),-0.0647,0.127,-0.0261,-0.011,-0.169,-0.937,0.0083,-2.65,0.0043,-1.15,-0.351,-1.01,-0.46,-0.153,-0.442,-0.324,-0.3,0.278 (inactive)
CC(C)CON=C1C[C@@H](O)[C@@H](O)[C@@H]2[C@@H]3C(=O)N(C(C)(C)C)C(=O)[C@@H]3CC[C@@H]12,-0.708,0.11 (inactive),-0.157,-0.14,-0.488,-0.75,-0.0854,0.845,1.5,-1.21,-0.587,-0.537,-0.577,-0.766,1.39,1.46,-0.832,1.51,-0.804,0.444 (inactive)
C#CCCCON=C1C[C@@H](O)[C@@H](O)[C@@H]2[C@@H]3C(=O)N(CC)C(=O)[C@@H]3CC[C@H]12,-0.0021,0.52 (inactive),-0.118,-0.148,0.728,1.35,0.187,0.866,-0.0382,-0.357,1.93,0.286,-0.442,0.636,-0.473,-0.0374,-0.27,0.162,1.07,0.0384 (inactive)
